PubChem BioAssay (NCI)
Compounds without any hit were thinned out: in the full panel of roughly 83,000, 20% have a hit.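 Step 1: grow cells in 96-well plates. Step 2: add test compound at a single concentration. Step 3: incubate 48 h. Step 4: record percent growth.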 Calls of active or inactive are those of the source. The calls were made as follows: active = growth percent below 10; inactive = the rest.

Legend:
Experiment in all cases: NCI-60 one-dose screen, 48 h (100 = growth as untreated, 0 = no growth, -100 = all killed)
Conditions in all cases: 10 µM unless noted
SK-MEL-2 melanoma = system: SK-MEL-2 melanoma
EKVX NSCLC = system: EKVX NSCLC
SN12C renal = system: SN12C renal
UO-31 renal = system: UO-31 renal
TK-10 renal = system: TK-10 renal
ACHN renal = system: ACHN renal
CAKI-1 renal = system: CAKI-1 renal
A498 renal = system: A498 renal
CCRF-CEM leukemia = system: CCRF-CEM leukemia
MOLT-4 leukemia = system: MOLT-4 leukemia

Measured: growth

O=C(Cn1cc(CN2C(=O)c3ccccc3S2(=O)=O)nn1)Nc1nc2ccccc2s1
inactive: SK-MEL-2 melanoma 95.3% | EKVX NSCLC 105% | SN12C renal 105% | UO-31 renal 69.1% | TK-10 renal 97.5% | ACHN renal 90.5% | CAKI-1 renal 89.6% | A498 renal 108% | CCRF-CEM leukemia 113% | MOLT-4 leukemia 115%

O=CC1(C2(C=O)c3ccccc3-c3ccccc32)c2ccccc2-c2ccccc21
active: SK-MEL-2 melanoma -44.4% | EKVX NSCLC -78.4% | SN12C renal -29.1% | UO-31 renal -89.3% | TK-10 renal -79.9% | ACHN renal -79% | CAKI-1 renal -78.2% | A498 renal -84.1% | CCRF-CEM leukemia -5.1% | MOLT-4 leukemia -47.4%

COc1cc2oc(-c3cccc(NC(=O)c4cccc(Br)c4)c3)cc(=O)c2c(OC)c1OC
inactive: SK-MEL-2 melanoma 54% | EKVX NSCLC 61.3% | SN12C renal 54.2% | UO-31 renal 36.8% | TK-10 renal 65.5% | ACHN renal 44.1% | CAKI-1 renal 51.4% | A498 renal 46.6% | CCRF-CEM leukemia 30.3% | MOLT-4 leukemia 41.7%

CSc1nc2sc3c(c2c(=O)n1-c1ccc([N+](=O)[O-])cc1)CCCCC3
inactive: SK-MEL-2 melanoma 101% | EKVX NSCLC 85.7% | SN12C renal 88.3% | UO-31 renal 90.8% | TK-10 renal 92.9% | ACHN renal 67.5% | CAKI-1 renal 71% | A498 renal 80.2% | CCRF-CEM leukemia 93.3% | MOLT-4 leukemia 93.3%

Oc1c(Cl)cc(Cl)c2ccc(Cn3cc(-c4cc(F)cc(F)c4)nn3)nc12
active: CCRF-CEM leukemia 4.58%
inactive: SK-MEL-2 melanoma 96.3% | EKVX NSCLC 84.7% | SN12C renal 78.7% | UO-31 renal 68.3% | TK-10 renal 102% | ACHN renal 36.5% | CAKI-1 renal 18.1% | A498 renal 99.4% | MOLT-4 leukemia 17.4%

C#Cc1cccc(Nc2ncnc3ccc(-c4cnc(N)nc4)cc23)c1
inactive: SK-MEL-2 melanoma 19.8% | CCRF-CEM leukemia 35.7% | MOLT-4 leukemia 19.6%
active: EKVX NSCLC 2.36% | SN12C renal 7.3% | UO-31 renal -5.12% | TK-10 renal -9.72% | ACHN renal 3.99% | CAKI-1 renal 2.19% | A498 renal -44.6%

CC(C)=NNc1ccccn1
inactive: SK-MEL-2 melanoma 83.2% | EKVX NSCLC 18.8% | SN12C renal 45.4% | UO-31 renal 29.5% | TK-10 renal 39% | ACHN renal 27.9% | CAKI-1 renal 29.1% | A498 renal 78.1% | CCRF-CEM leukemia 26.8% | MOLT-4 leukemia 25.4%

O=S(=O)(Nc1cc(Br)c(O)c2ccccc12)c1ccc(F)cc1
active: MOLT-4 leukemia -40.3%
inactive: SK-MEL-2 melanoma 87.8% | EKVX NSCLC 109% | SN12C renal 49.3% | UO-31 renal 48.5% | TK-10 renal 123% | ACHN renal 71.2% | CAKI-1 renal 80.5% | A498 renal 89.9% | CCRF-CEM leukemia 11%

CN(C)c1ccc(Nc2cc(-c3cccc(OC(F)(F)F)c3)nc3ccc(N4CCCC4)cc23)cc1
inactive: SK-MEL-2 melanoma 106% | EKVX NSCLC 89.3% | SN12C renal 40.3% | UO-31 renal 74% | TK-10 renal 95.4% | ACHN renal 97.6% | CAKI-1 renal 89.6% | A498 renal 98.3%
active: CCRF-CEM leukemia 3.82% | MOLT-4 leukemia 2.94%

O=c1oc2ccccc2cc1C1=NN=C(SCc2ccccc2)SC1
inactive: SK-MEL-2 melanoma 116% | EKVX NSCLC 101% | SN12C renal 103% | UO-31 renal 73.7% | TK-10 renal 108% | ACHN renal 96.9% | CAKI-1 renal 87.4% | A498 renal 119% | CCRF-CEM leukemia 95.3% | MOLT-4 leukemia 97%

Cc1ccc(Cl)cc1Nc1nc(C(F)(F)F)ccc1C(=O)N/N=C/c1cccnc1
inactive: EKVX NSCLC 12.7% | SN12C renal 36.4% | UO-31 renal 15% | TK-10 renal 24.3% | ACHN renal 10.2% | CAKI-1 renal 14.3% | A498 renal 34% | CCRF-CEM leukemia 10.6%
active: SK-MEL-2 melanoma -5.85% | MOLT-4 leukemia 3.8%

COc1ccc2[nH]cc(-c3nc(-c4cn(C)c5c(Cl)nccc45)cs3)c2c1
inactive: SK-MEL-2 melanoma 50.9% | EKVX NSCLC 73.7% | SN12C renal 62.5% | UO-31 renal 36.6% | TK-10 renal 71.1% | ACHN renal 22.6% | CAKI-1 renal 60.2% | A498 renal 16% | CCRF-CEM leukemia 22.1% | MOLT-4 leukemia 36.2%

C/C(=N\NC(=O)c1ccccc1O)c1cccc(/C(C)=N/NC(=O)c2ccccc2O)n1
inactive: SK-MEL-2 melanoma 95.2% | EKVX NSCLC 30% | SN12C renal 55% | UO-31 renal 38.6% | TK-10 renal 41% | ACHN renal 39.7% | CAKI-1 renal 14.5% | A498 renal 71.9% | CCRF-CEM leukemia 21.8% | MOLT-4 leukemia 24.5%

CCOC(=O)c1cc2c(=O)oc3ccccc3c2oc1=O
inactive: SK-MEL-2 melanoma 78.1% | EKVX NSCLC 111% | SN12C renal 98.3% | UO-31 renal 82.7% | TK-10 renal 98.6% | ACHN renal 89.8% | CAKI-1 renal 111% | A498 renal 106% | CCRF-CEM leukemia 88.5% | MOLT-4 leukemia 87.1%

CC(C)(C)c1cc(-c2nc3ccc(N4CCN(S(C)(=O)=O)CC4)cc3[nH]2)cc(C(C)(C)C)c1O
inactive: SK-MEL-2 melanoma 94% | EKVX NSCLC 101% | SN12C renal 97.7% | UO-31 renal 97% | TK-10 renal 90.4% | ACHN renal 72.4% | CAKI-1 renal 75.5% | A498 renal 99.4% | CCRF-CEM leukemia 84.5% | MOLT-4 leukemia 64.6%

Cc1cccnc1NC(=S)Nc1ncccc1C
inactive: SK-MEL-2 melanoma 103% | EKVX NSCLC 95.6% | SN12C renal 98.4% | UO-31 renal 108% | TK-10 renal 90.1% | ACHN renal 109% | CAKI-1 renal 70.7% | A498 renal 115% | CCRF-CEM leukemia 91.4% | MOLT-4 leukemia 60.3%

COc1ccc(-c2csc(NC(=O)CSc3nc(-c4ccccc4)cc(=O)[nH]3)n2)cc1
inactive: SK-MEL-2 melanoma 59.7% | EKVX NSCLC 58.1% | SN12C renal 80.3% | UO-31 renal 65.6% | TK-10 renal 78.9% | ACHN renal 63% | CAKI-1 renal 74.7% | A498 renal 64.7% | CCRF-CEM leukemia 57.9% | MOLT-4 leukemia 14.4%

CCOP(=O)(OCC)c1nc(-c2ccccc2)oc1NCc1cccnc1
inactive: SK-MEL-2 melanoma 111% | EKVX NSCLC 104% | SN12C renal 103% | UO-31 renal 89.7% | TK-10 renal 101% | ACHN renal 103% | CAKI-1 renal 97.3% | A498 renal 102% | CCRF-CEM leukemia 108% | MOLT-4 leukemia 101%

CC(C)c1ccc(NC(=O)Nc2ccc(NC(=O)CCCC(=O)NOCc3ccccc3)cc2)cc1
inactive: SK-MEL-2 melanoma 87.7% | EKVX NSCLC 105% | SN12C renal 92.8% | UO-31 renal 85% | TK-10 renal 103% | ACHN renal 87.4% | CAKI-1 renal 87.9% | A498 renal 96.4% | CCRF-CEM leukemia 75.1% | MOLT-4 leukemia 71.1%

COc1ccc(/C=C2\COc3ccc(O)c(O)c3C2=O)cc1
active: SN12C renal -39.1% | UO-31 renal -86.3% | TK-10 renal 7.43% | ACHN renal -42% | CAKI-1 renal 2.2% | CCRF-CEM leukemia 7.73% | MOLT-4 leukemia 3.83%
inactive: SK-MEL-2 melanoma 57.4% | EKVX NSCLC 48% | A498 renal 24.4%

NC(=O)CCC(C(=O)O)N1C(=O)c2ccc(O)cc2C1=O (stereo not given)
inactive: SK-MEL-2 melanoma 97% | EKVX NSCLC 101% | SN12C renal 108% | UO-31 renal 93.1% | TK-10 renal 114% | ACHN renal 93.1% | CAKI-1 renal 80% | A498 renal 115% | CCRF-CEM leukemia 91.1% | MOLT-4 leukemia 59.1%

CN1C(=O)/C(=C/c2cn(-c3ccccc3)nc2-c2ccccc2)SC1=S
inactive: SK-MEL-2 melanoma 107% | EKVX NSCLC 102% | SN12C renal 100% | UO-31 renal 92.2% | TK-10 renal 112% | ACHN renal 100% | CAKI-1 renal 89.1% | A498 renal 79.2% | CCRF-CEM leukemia 107% | MOLT-4 leukemia 114%

COC(=O)c1n[nH]c2ccc3nc(-c4cn[nH]c4C(F)(F)F)c4c(c3c12)CCCC4
active: A498 renal 5.79%
inactive: SK-MEL-2 melanoma 11.9% | EKVX NSCLC 64% | SN12C renal 47.7% | UO-31 renal 29% | TK-10 renal 19.4% | ACHN renal 39% | CAKI-1 renal 15.3% | CCRF-CEM leukemia 42.8% | MOLT-4 leukemia 50.4%

CCN1CC(=O)N(/N=C2\C(=O)Nc3ccccc32)C1=S
inactive: SK-MEL-2 melanoma 92.7% | EKVX NSCLC 80.8% | SN12C renal 86.1% | UO-31 renal 60.5% | TK-10 renal 105% | ACHN renal 76.9% | CAKI-1 renal 59% | A498 renal 82.4% | CCRF-CEM leukemia 102% | MOLT-4 leukemia 98%

COCCn1c(-c2csc(-c3cn(C)c4ccc(OC)cc34)n2)cc2cccnc21
inactive: SK-MEL-2 melanoma 54% | EKVX NSCLC 58.5% | SN12C renal 80.2% | UO-31 renal 54.9% | TK-10 renal 43.6% | ACHN renal 70.9% | CAKI-1 renal 74.8% | A498 renal 60.8% | CCRF-CEM leukemia 41.3% | MOLT-4 leukemia 54.4%

CCc1n(Cc2ccc3ccccc3c2)cc[n+]1Cc1ccc2ccccc2c1
inactive: EKVX NSCLC 11.9% | UO-31 renal 80.6% | ACHN renal 72.3% | CAKI-1 renal 84.5% | A498 renal 21.8% | CCRF-CEM leukemia 11.4% | MOLT-4 leukemia 10.6%
active: SK-MEL-2 melanoma -55.2% | SN12C renal 6.37% | TK-10 renal -10.3%

COc1cc2c(c(OC)c1OC)-c1ccc(OC)c(=O)cc1[C@@H](NC(=O)CCl)CC2
inactive: SK-MEL-2 melanoma 41.1% | EKVX NSCLC 74.3% | SN12C renal 19.3% | UO-31 renal 32.8% | TK-10 renal 34.1% | ACHN renal 25.4% | CAKI-1 renal 30.1% | CCRF-CEM leukemia 15.3% | MOLT-4 leukemia 20.9%
active: A498 renal -4.98%
